Screens deposited in PubChem by National Center for Advancing Translational Sciences (NCATS).
The list is not random: actives were taken first. Their share in the collection is about 1.8%.
GLP1R cytotox: cytotoxicity in counter-screen for GLP-1R inverse agonists; HEK293 cAMP-luciferase reporter cells, luminescence, 24 h; Potency, µM (doses to about 38.3 µM), inactives show at the highest dose activity change, negative = inhibition, hits mostly inhibitors; 0.13% of 410,000 active; AID 624418;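 note: loss of luciferase light is scored as toxicity; % is set by controls: 0 for no effect and ±100 for the full control effect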
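Compound-treated cells are incubated 24 hr at 37 deg C under 5% CO2 after a 12 hour attachment period, then luciferase detection reagent is added and luminescence is measured following 12 min at room temperature; lowered signal indicates toxicity.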
GLP-1R agonist: GLP-1 receptor (human) agonism. P43220. HEK293 GLP-1R CRE-luciferase, luminescence, 4-6 h; cells express a hypersensitive GLP-1R form. Potency, µM (highest dose often 45.6 µM), for inactives: top-dose activation, hits mostly activators. 0.007% of 380,000 active; note: % of control where 0% means no effect
Target sequence (P43220 whole entry, looked up): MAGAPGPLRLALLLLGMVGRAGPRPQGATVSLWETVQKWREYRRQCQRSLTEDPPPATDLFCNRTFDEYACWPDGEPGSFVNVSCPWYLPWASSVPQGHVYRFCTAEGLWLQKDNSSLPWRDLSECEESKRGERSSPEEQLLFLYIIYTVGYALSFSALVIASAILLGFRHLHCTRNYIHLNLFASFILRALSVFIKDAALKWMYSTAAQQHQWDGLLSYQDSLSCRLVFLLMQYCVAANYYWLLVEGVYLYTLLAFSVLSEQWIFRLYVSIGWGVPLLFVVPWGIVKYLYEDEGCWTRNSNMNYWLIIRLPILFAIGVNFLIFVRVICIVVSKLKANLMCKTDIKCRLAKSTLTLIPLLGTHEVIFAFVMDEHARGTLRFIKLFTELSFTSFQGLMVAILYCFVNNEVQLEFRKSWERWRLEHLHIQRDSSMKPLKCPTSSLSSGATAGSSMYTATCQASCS
GLP-1R inv ag: acts as inverse agonist at human GLP-1 receptor. P43220. HEK293 GLP-1R CRE-luciferase, luminescence, 24 h; GLP-1R form is constitutively active. Potency, µM (doses to about 38.3 µM), for the others: at the highest dose activity change, negative = inhibition, actives largely listed as inhibitors. 1.6% of 410,000 active. AID 624417; note: % is set by controls: 0 for no effect and ±100 for the full control effect; nearly all actives have a fitted effect of over 55% in size
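GLP-1R inverse agonism mode: basal reporter luminescence in engineered HEK293 cells measured after one day of compound exposure at 37 deg C, with a 12 min room-temperature detection step.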
Pin1 inhibitor: blocks the human prolyl isomerase Pin1 | 0.009% of 390,000 active | Pin1 FP peptide displacement, HiFluor488, 10 min | Potency, µM (highest dose often 115 µM), for inactives: at the top dose activity, negative = inhibition, most hits filed as inhibitors | Q13526 | AID 504891; active = well fitted inhibition curve with a large enough effect in the polarisation, with a control signal flat, not every such curve was filed as active; inconclusive = small, poorly fitted or top-dose-only effect, or effect the other way, or a change in a side signal; inactive = no such curve, though single readings can be large or run the other way; the % refers to the polarisation; note: % is set by controls: 0 for no effect and ±100 for the full control effect
Target sequence (Q13526 whole entry, looked up): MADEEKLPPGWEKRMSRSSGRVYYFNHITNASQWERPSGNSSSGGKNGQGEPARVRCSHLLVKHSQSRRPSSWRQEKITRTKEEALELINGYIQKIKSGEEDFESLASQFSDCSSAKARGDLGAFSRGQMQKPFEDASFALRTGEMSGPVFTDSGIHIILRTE
Tb PFK inh: T. brucei PFK enzyme inhibition; T. brucei PFK, ADP-Glo luminescence; O15648; Potency, µM (top dose mostly 57.5 µM), for the others: top-dose activity, negative = inhibition, usual class: inhibitors; 0.17% of 330,000 active;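 note: 0% = uninhibited 1x PFK enzyme wells and -100% = no-enzyme wells; nearly all actives have a fitted effect of over 60% in size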
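Compounds were pin-transferred as a titration series up to 57 uM into substrate buffer (0.5 mM F6P, 0.1 mM ATP, pH 8.0), then 1.25 nM PFK was added and reactions ran 45 min before ADP-Glo detection.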
PGK inhibitor: blocks T. brucei phosphoglycerate kinase. Potency, µM (doses to about 57.5 µM), without a hit: at the top dose activity change, negative = inhibition, most hits filed as inhibitors. PGK/GAPDH coupled, Kinase-Glo luminescence, 60 min. 0.043% of 380,000 active. P07378. AID 602233; note: % is set by controls: 0 for no effect and ±100 for the full control effect; nearly all actives have a fitted effect of over 60% in size
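Recombinant glycosomal PGK reaction used 1,3-bisphosphoglycerate generated in-well by GAPDH (100nM final) in 100mM TEA pH 7.6, 5mM MgCl2, 0.01% Tween-20. After 60 minutes at room temperature, ATP was read by Kinase-Glo Plus luminescence end-point.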
* marks the source's active call; other numbers are inactive results. Unless noted, calls come from the whole dose curve; as a rule, active = well fitted curve in the direction sought with a large enough effect; inconclusive = small, poorly fitted or top-dose-only effect, or another doubt; inactive = no such curve, though single readings can be large; an effect the other way counts as inactive or inconclusive. Potency is the fitted concentration of half-maximal effect.

For C/C(CCc1oc2ccc(Br)cc2c1-c1ccc(C)o1)=N/O the results were GLP1R cytotox 8%, GLP-1R agonist 2%, GLP-1R inv ag 10µM*, Pin1 inhibitor 1%, Tb PFK inh -7% and PGK inhibitor -2%.
Cn1ncc(Br)c1C(=O)NC12CC3CC(CC(C3)C1)C2 was read as GLP1R cytotox -16%, GLP-1R agonist 6%, GLP-1R inv ag 10µM*, Pin1 inhibitor 2%, Tb PFK inh -5% and PGK inhibitor inactive.
`O=C(CN1CCC(n2nnc3cc(C(F)(F)F)ccc32)CC1)Nc1ccc2c(c1)OCCO2` gave GLP1R cytotox inconclusive, GLP-1R agonist -8%, GLP-1R inv ag inconclusive, Pin1 inhibitor 4%, Tb PFK inh 3% and PGK inhibitor inactive.
For O=C(c1ccc(S(=O)(=O)Cc2cc(F)ccc2F)c([N+](=O)[O-])c1)N1CCCCC1 the results were GLP1R cytotox inconclusive, GLP-1R agonist -32%, GLP-1R inv ag inconclusive, Pin1 inhibitor 1%, Tb PFK inh -1% and PGK inhibitor inactive.
For O=C(CN1CCN(c2ccccc2)CC1)N1N=CCC1c1ccccc1 (stereo not given) the results were GLP1R cytotox 18%, GLP-1R agonist 2%, GLP-1R inv ag -13%, Pin1 inhibitor 2%, Tb PFK inh -4% and PGK inhibitor 0%.
COc1ccc(C(=O)NC(=S)Nc2ccc(CN3CCCCC3)cc2)cc1Cl was read as GLP1R cytotox inconclusive, GLP-1R agonist 11%, GLP-1R inv ag 8.9µM*, Pin1 inhibitor 5%, Tb PFK inh 6% and PGK inhibitor 4%.
CCCc1nc2ccccc2c(=O)n1/N=C/c1ccccc1O was read as GLP1R cytotox -4%, GLP-1R agonist 8%, GLP-1R inv ag 4.5µM*, Pin1 inhibitor 3%, Tb PFK inh 4% and PGK inhibitor inactive.
For O=C(CNc1ccc(C(F)(F)F)cc1)Nc1cccc(S(=O)(=O)N2CCCCC2)c1 the results were GLP1R cytotox -20%, GLP-1R agonist -3%, GLP-1R inv ag 4µM* and PGK inhibitor -2%.
For O=C1Cc2cc(S(=O)(=O)N3CCN(c4ccc([N+](=O)[O-])cc4)CC3)ccc2N1 the results were Pin1 inhibitor 22%.
For CC(C)(C)NC(=O)C(c1ccccc1)n1c(=O)c(-c2cc3ccccc3[nH]2)nc2ccccc21 (stereo not given) the results were GLP1R cytotox inactive and GLP-1R inv ag inconclusive.
`CC(C)NC(=O)c1ccc(CSCc2ccccc2Cl)o1` gave GLP1R cytotox -20%, GLP-1R agonist 12%, GLP-1R inv ag 8.9µM*, Pin1 inhibitor -3%, Tb PFK inh 3% and PGK inhibitor -6%.
Screening CCCC(c1nnnn1Cc1ccccc1)N1CCN(c2ccccc2OC)CC1 (stereo not given) returned GLP1R cytotox -19%, GLP-1R agonist 5%, GLP-1R inv ag inconclusive, Pin1 inhibitor -6%, Tb PFK inh -2% and PGK inhibitor inactive.
For COc1ccc(OCCNC(=O)c2cccc(Oc3ccc(C(F)(F)F)cc3[N+](=O)[O-])c2)cc1 the results were GLP1R cytotox inconclusive, GLP-1R agonist 11%, GLP-1R inv ag 4.5µM*, Pin1 inhibitor -6%, Tb PFK inh 0% and PGK inhibitor -2%.
`COc1ccc(Cc2nc3ccc(C(=O)NCc4cc(Br)ccc4OC)cc3o2)cc1` gave GLP1R cytotox 0%, GLP-1R inv ag -27%, Pin1 inhibitor 34% and PGK inhibitor -2%.
`Nc1nc(NCc2ccc(Cl)c(Cl)c2)c2[nH]cnc2n1` gave Pin1 inhibitor -8%.
O=C(NC1CCCC1)C(c1ccccc1)N(C(=O)c1ccco1)C1CCCC1 (stereo not given) was read as GLP1R cytotox inconclusive, GLP-1R agonist 5%, GLP-1R inv ag 13µM*, Pin1 inhibitor 1% and Tb PFK inh -1%.
O=C(c1cnn2c1NC(c1ccco1)CC2C(F)(F)F)N1CCN(c2cccc(Cl)c2)CC1 (stereo not given) was read as GLP1R cytotox inconclusive, GLP-1R agonist -11%, GLP-1R inv ag 2.2µM*, Pin1 inhibitor 8%, Tb PFK inh -9% and PGK inhibitor 0%.
O=C(Nc1ccc(F)cc1)c1sccc1SCc1cccc(C(F)(F)F)c1 was read as GLP1R cytotox 3%, GLP-1R agonist 1%, GLP-1R inv ag 0%, Pin1 inhibitor 4%, Tb PFK inh 0% and PGK inhibitor -8%.
CCC(CC)NC(=O)c1oc2ccccc2c1COc1ccccc1 was read as GLP1R cytotox 93%, GLP-1R agonist -3%, GLP-1R inv ag inconclusive, Pin1 inhibitor inconclusive, Tb PFK inh 7% and PGK inhibitor -5%.
Cn1c(Cl)cnc1C1CC(=O)c2cc(Cl)ccc2O1 (stereo not given) was read as GLP1R cytotox 7.9µM*, GLP-1R agonist -4%, GLP-1R inv ag 3.5µM*, Pin1 inhibitor -1%, Tb PFK inh -12% and PGK inhibitor inactive.
Cc1cc(C)cc(NS(=O)(=O)c2ccc(-c3cc(C)no3)cc2)c1 was read as GLP1R cytotox -22%, GLP-1R inv ag 3.5µM*, Pin1 inhibitor -3% and PGK inhibitor -5%.
Screening CCc1nc2c(OCc3ccc(Cl)cc3)cccn2c1N(C)C(=O)c1ccco1 returned GLP1R cytotox -23%, GLP-1R agonist 0% and GLP-1R inv ag 10µM*.
Screening Cc1ccc(-c2cnc(NCc3ccc(C(F)(F)F)cc3)n2C)cc1 returned GLP1R cytotox -2%, GLP-1R agonist 0%, GLP-1R inv ag -12%, Pin1 inhibitor 4% and PGK inhibitor -1%.
Screening O=[N+]([O-])c1cc(S(=O)(=O)C(F)(F)F)ccc1N1CCN(c2ccccc2)CC1 returned GLP1R cytotox -25%, GLP-1R agonist inconclusive, GLP-1R inv ag 5µM*, Pin1 inhibitor -9%, Tb PFK inh 3% and PGK inhibitor -7%.
Screening COc1cc(C2C(C(=O)OCC(C)C)=C(C)N=C3SCCC(=O)N32)ccc1OCc1ccccc1 (stereo not given) returned GLP1R cytotox 1%, GLP-1R inv ag -6%, Pin1 inhibitor 1% and PGK inhibitor 6%.
`CC(=O)/C=C\c1cn(-c2ncc(C(F)(F)F)cc2Cl)c2ccccc12` gave GLP1R cytotox -15%, GLP-1R agonist -10%, GLP-1R inv ag inconclusive, Pin1 inhibitor -3%, Tb PFK inh 1% and PGK inhibitor inactive.
